Experiment [1] has as its system PRMT1 (protein arginine N-methyltransferase 1). In words: small molecules binding arginine methyltransferase PRMT1 – biochemical, small-molecule microarray, 635 nm fluorescence, primary screen (AID 1088).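 Also: binding of Prmt1 protein to compounds spotted on small-molecule microarray slides.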 Conditions: higher = more signal.
Experiment [2] is described as follows: growth effects on S. cerevisiae YJM789 – YJM789 clinical isolate, OD600, 24 h, basal, primary screen (AID 1089).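 Also: growth of clinical yeast isolate S. cerevisiae YJM 789 seeded 1000 cells per well; test concentration not given here.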 Conditions: higher = more signal, called active from +8 up or from −8 down.
A short description of experiment [3]: S. pombe growth modifiers, basal conditions – strain 972, OD600, 24 h, no modulator, primary screen (AID 1090).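 Also: basal condition with compound alone and no growth modifier present; test concentration not given here.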 Conditions: S. pombe 972 growth, higher = more signal, called active from +8 up or from −8 down.
A short description of experiment [4]: budding yeast growth modifiers under rapamycin – strain BY4716, OD600, 96 h, primary screen (AID 1091). Also: test concentration not given here. Conditions: S. cerevisiae BY4716 + rapamycin, higher = more signal, called active from +8 up or from −8 down.
Experiment [5] addresses Torsin-1A-interacting protein 2 (Homo sapiens) (UniProt Q8NFQ8). In words: small molecules binding lysate-expressed LULL1 – cell lysate, human LULL1 lysate, 635/667 nm fluorescence, primary screen (AID 1092).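 Also: probe is lysate of COS7 cells overexpressing human LULL1; score merges per-feature 667 nm fluorescence with signal-to-noise.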 Particulars: small-molecule microarray, hLULL1 lysate binding, 635 nm fluorescence; higher = more signal.
The nature of experiment [6]: optical density change of DRC41 E. coli – strain DRC41, OD650, 24 h, E. coli filamentation project, primary screen (AID 1093).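 Also: MC1000 strain lacking acrAB efflux and sulA so SOS filamentation is blocked; test concentration not given here.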 Conditions: E. coli DRC41 growth, higher = more signal, called active from +8 up or from −8 down.
Experiment [7] in a line: probe aLefty2 binding to arrayed compounds – biochemical, biotinylated probe, 635/667 nm fluorescence, primary screen (AID 1094).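 Also: score merges spot fluorescence near 667 nm with spot signal-to-noise ratio.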 Particulars: small-molecule microarray, higher = more signal.
Experiment [8] relates to Noggin (protein binding on small-molecule microarray). The experiment in a line: small molecules binding Noggin protein – biochemical, 635/667 nm fluorescence, primary screen (AID 1095).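 Also: score merges 667 nm feature fluorescence with signal to noise over triplicate slides.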 Particulars: 635 nm fluorescence, higher = more signal.
Experiment [9] has as its target Neurogenic locus notch homolog protein 3 (Homo sapiens) (UniProt Q9UM47). In words: small molecules binding NOTCH3 protein – biochemical, 635/667 nm fluorescence, primary screen (AID 1096). Conditions: small-molecule microarray, 635 nm fluorescence, higher = more signal.
Experiment [10] is described as follows: probe aEGFR binding to arrayed compounds – biochemical, biotinylated probe, 635/667 nm fluorescence, primary screen (AID 1097).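 Also: probe is a biotinylated anti-EGFR antibody binding compounds printed on slides; score combines fluorescence near 667 nm and signal to noise of each spot.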 Conditions: small-molecule microarray, higher = more signal.
Experiment [11] has as its system Plasmodium falciparum Sir2 (PF13_0152, Sir2A). The experiment in a line: Plasmodium falciparum Sir2A binding compounds – biochemical, small-molecule microarray, 635 nm fluorescence, primary screen (AID 1098).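 Also: score merges spot fluorescence intensity with its signal-to-noise ratio.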 Conditions: fluorescence 635 nm, higher = more signal.
Experiment [12] can be described thus: probe aDKK1 binding to arrayed compounds – biochemical, biotinylated probe, 635/667 nm fluorescence, primary screen (AID 1099).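 Also: score merges 667nm spot fluorescence with signal to noise across triplicate slides; reference of the scale not given here.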 Particulars: small-molecule microarray, higher = more signal.
A short description of experiment [13]: probe aCHRDL2 binding to arrayed compounds – biochemical, biotinylated probe, 635/667 nm fluorescence, primary screen (AID 1100). Conditions: small-molecule microarray, higher = more signal.
Experiment [14] can be described thus: change in splice reporter luminescence, either direction, cell-based, HEK293, spliceosome inhibition project, primary screen (AID 1101).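 Also: HEK293 cells carrying a splicing-competent luciferase reporter gene; test concentration not given here.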 Conditions: HEK293 splicing luciferase reporter, 24 h, higher = more signal, called active from +8 up or from −8 down. A general note: A reporter such as luciferase makes a cellular process visible.
In experiment [15] the target is Fibroblast growth factor 10 (Homo sapiens) (UniProt O15520). The experiment in a line: compounds binding fibroblast growth factor 10 – biochemical, small-molecule microarray, 635 nm fluorescence, primary screen (AID 1102). Particulars: FGF10 binding, fluorescence 635 nm, higher = more signal.
Sequence of Fibroblast growth factor 10 (Homo sapiens) (O15520 whole entry, looked up): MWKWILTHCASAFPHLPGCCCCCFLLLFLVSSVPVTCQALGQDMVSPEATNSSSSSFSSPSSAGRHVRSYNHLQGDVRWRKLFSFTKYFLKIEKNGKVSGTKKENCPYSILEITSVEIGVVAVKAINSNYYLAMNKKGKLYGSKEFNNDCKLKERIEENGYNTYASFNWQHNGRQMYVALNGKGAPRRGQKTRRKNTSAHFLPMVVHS
Experiment [16] concerns glycogen synthase kinase-3 (GSK3A per assay name; protocol says GSK3B). The experiment in a line: compounds binding glycogen synthase kinase-3 – biochemical, small-molecule microarray, 635 nm fluorescence, GSK3A, primary screen (AID 1103). Also: the record names both GSK3A and GSK3B. Conditions: fluorescence 635 nm, higher = more signal.
Experiment [17] deals with Epidermal growth factor receptor (Homo sapiens) (UniProt P00533). The experiment in a line: compounds binding epidermal growth factor receptor – biochemical, small-molecule microarray, 635 nm fluorescence, primary screen (AID 1104).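 Also: score merges 667 nm emission intensity with spot signal to noise over triplicate slides.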 Conditions: EGFR binding, higher = more signal.
Sequence of Epidermal growth factor receptor (Homo sapiens) (P00533 whole entry, looked up): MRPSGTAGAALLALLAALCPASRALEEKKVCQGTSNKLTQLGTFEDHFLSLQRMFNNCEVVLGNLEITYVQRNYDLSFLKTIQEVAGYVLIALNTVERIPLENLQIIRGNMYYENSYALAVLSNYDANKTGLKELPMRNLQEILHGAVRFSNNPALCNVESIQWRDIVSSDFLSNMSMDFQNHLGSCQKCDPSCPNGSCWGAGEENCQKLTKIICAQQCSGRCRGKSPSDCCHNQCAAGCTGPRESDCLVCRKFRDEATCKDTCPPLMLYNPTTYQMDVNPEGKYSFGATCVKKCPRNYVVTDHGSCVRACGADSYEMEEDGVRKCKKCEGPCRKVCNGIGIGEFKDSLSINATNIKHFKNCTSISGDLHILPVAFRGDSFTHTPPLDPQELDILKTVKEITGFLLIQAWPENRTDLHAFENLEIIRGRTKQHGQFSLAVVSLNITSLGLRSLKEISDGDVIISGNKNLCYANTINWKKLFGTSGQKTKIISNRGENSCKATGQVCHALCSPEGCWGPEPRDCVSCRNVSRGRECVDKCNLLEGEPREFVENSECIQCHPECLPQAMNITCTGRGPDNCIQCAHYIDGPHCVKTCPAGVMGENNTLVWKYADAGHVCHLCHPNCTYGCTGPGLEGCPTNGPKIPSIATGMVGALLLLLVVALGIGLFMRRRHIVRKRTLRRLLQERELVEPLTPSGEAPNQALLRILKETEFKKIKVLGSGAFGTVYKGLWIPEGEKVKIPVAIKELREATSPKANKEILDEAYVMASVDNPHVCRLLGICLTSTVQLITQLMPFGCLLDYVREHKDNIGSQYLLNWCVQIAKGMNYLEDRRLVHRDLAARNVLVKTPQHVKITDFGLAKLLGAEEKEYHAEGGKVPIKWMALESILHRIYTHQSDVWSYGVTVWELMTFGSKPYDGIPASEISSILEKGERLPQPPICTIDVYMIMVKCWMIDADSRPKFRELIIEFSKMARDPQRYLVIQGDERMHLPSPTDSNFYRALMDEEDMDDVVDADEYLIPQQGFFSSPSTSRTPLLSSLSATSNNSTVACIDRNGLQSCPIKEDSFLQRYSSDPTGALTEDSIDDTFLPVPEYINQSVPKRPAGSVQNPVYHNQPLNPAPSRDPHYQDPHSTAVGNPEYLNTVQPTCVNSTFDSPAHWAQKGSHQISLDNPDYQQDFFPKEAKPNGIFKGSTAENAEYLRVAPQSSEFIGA
Experiment [18] addresses Follistatin-related protein 3 (Homo sapiens) (UniProt O95633). In words: compounds binding follistatin-related protein 3 – biochemical, small-molecule microarray, 635 nm fluorescence, primary screen (AID 1105).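 Also: score merges emission near 667 nm and signal to noise per printed spot across three slides.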 Particulars: FSTL3 binding, higher = more signal.
The target in experiment [19] is Dickkopf-related protein 1 (Homo sapiens) (UniProt O94907). In words: small molecules binding DKK1 protein – biochemical, small-molecule microarray, 635 nm fluorescence scan, primary screen (AID 1106).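 Also: score merges emission near 667 nm with signal to noise over three replicate slides.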 Conditions: higher = more signal.
Sequence of Dickkopf-related protein 1 (Homo sapiens) (O94907 whole entry, looked up): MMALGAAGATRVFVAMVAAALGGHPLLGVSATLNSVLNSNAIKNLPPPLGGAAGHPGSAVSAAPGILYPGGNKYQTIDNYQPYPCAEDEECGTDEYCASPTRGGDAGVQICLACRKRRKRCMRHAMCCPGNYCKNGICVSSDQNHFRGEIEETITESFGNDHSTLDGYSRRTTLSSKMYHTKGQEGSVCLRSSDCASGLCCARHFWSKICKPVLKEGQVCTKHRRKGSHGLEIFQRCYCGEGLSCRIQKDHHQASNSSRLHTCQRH
Experiment [20] deals with Inhibin beta A chain (activin A). In words: small molecules binding activin A – biochemical, small-molecule microarray, 635 nm fluorescence scan, primary screen (AID 1107).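 Also: mouse activin A protein probed at 4.33 µg/mL on printed slides; score merges bound-protein fluorescence near 667 nm with spot signal-to-noise.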 Particulars: INHBA, higher = more signal.

The structures appear in SMILES notation. Calls of active or inactive are those of the source.

Sequence of Neurogenic locus notch homolog protein 3 (Homo sapiens) (Q9UM47 whole entry, looked up): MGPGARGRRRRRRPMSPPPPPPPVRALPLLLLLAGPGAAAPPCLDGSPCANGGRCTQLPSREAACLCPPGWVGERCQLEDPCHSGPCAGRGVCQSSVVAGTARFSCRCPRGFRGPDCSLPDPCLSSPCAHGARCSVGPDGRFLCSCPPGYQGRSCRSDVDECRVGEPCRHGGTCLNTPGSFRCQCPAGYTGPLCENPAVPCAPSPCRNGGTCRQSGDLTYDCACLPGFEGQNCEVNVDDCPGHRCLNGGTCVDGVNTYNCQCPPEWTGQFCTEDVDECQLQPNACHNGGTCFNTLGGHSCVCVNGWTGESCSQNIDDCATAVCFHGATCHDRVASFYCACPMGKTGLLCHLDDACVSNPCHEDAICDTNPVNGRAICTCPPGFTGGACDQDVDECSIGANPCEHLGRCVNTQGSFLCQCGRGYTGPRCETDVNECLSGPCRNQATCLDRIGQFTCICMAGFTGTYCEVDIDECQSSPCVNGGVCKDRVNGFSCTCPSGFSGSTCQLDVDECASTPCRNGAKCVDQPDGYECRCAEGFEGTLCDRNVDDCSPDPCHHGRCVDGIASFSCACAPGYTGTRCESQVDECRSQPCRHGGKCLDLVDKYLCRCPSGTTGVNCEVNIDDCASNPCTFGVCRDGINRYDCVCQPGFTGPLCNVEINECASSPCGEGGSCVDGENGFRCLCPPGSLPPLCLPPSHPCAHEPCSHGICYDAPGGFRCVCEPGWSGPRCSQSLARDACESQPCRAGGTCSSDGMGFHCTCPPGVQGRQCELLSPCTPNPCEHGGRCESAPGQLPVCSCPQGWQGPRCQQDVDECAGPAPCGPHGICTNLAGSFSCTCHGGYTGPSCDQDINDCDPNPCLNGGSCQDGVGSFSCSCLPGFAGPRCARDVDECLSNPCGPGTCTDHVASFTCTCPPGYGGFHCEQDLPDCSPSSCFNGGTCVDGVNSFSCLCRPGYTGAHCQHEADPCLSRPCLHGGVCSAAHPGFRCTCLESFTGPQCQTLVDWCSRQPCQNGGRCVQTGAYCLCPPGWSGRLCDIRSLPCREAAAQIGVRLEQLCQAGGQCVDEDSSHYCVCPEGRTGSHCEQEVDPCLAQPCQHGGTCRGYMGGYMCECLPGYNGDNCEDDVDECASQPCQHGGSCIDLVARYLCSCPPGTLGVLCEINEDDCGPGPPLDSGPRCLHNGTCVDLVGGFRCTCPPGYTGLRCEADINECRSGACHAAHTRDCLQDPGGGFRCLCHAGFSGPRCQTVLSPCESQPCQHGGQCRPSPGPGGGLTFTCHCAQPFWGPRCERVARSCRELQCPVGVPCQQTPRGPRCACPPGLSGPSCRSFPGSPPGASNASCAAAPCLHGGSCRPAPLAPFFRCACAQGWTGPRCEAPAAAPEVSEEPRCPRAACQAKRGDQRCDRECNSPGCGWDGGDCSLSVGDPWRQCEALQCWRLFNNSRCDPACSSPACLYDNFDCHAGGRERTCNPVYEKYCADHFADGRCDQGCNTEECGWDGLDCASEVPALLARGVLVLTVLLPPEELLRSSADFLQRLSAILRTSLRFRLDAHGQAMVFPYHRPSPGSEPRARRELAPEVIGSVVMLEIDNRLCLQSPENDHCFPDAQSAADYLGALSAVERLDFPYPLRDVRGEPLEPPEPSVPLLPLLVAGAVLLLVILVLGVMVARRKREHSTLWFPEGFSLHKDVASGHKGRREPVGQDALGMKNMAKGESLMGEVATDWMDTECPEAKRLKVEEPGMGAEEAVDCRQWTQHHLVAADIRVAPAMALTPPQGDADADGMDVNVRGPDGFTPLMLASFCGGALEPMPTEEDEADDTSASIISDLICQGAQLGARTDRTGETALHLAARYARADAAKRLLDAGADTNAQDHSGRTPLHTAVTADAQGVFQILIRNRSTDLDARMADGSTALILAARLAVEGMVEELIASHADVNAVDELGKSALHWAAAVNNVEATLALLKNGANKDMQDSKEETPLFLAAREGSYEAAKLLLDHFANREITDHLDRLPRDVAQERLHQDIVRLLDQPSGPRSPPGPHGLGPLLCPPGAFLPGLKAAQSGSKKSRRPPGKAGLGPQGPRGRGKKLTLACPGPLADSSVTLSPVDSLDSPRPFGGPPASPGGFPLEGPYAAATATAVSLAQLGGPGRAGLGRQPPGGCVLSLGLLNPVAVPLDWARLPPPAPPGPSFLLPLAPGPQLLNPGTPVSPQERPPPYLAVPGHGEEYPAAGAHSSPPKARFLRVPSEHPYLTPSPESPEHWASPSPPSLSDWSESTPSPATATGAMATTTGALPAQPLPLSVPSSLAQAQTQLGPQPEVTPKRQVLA
Sequence of Follistatin-related protein 3 (Homo sapiens) (O95633 whole entry, looked up): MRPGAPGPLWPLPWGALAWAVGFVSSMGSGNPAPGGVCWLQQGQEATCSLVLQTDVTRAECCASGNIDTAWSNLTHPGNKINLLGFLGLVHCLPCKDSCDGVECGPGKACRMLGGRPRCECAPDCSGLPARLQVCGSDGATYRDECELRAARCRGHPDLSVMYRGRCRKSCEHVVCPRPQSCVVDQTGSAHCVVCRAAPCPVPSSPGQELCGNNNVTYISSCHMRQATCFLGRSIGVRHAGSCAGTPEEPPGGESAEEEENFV
Sequence of Torsin-1A-interacting protein 2 (Homo sapiens) (Q8NFQ8 whole entry, looked up): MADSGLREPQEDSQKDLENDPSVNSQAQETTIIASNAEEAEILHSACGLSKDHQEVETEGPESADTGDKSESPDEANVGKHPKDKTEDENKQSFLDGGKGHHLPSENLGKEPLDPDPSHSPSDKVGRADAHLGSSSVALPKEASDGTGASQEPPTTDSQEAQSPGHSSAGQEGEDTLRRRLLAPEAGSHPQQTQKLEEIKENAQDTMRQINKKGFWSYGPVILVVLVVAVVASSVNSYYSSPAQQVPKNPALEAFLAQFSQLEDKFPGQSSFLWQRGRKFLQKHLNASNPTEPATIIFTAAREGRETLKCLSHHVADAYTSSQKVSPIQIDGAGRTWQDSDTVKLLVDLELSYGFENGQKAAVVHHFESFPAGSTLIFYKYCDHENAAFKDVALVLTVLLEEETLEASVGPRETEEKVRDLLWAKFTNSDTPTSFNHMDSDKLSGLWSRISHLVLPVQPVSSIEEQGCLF

Regarding `NCCCCCNC(=O)[C@@H]1C[C@@H]2C(=O)N[C@@H](CCCCN)C(=O)N2[C@@H]1c1ccc(O)cc1`, the composite z-score was found to be 1.53 in [1]; 3.2 in [5]; 0.303 in experiment [7]; 1.67 in [8]; 0.881 in experiment [9]; 0.345 in experiment [10]. Besides, the composite z-score in experiment [11] was found to be 1.57; in experiment [12] it was 0.899; in experiment [13], 0.713; in experiment [15] it was 1.41; in [16], 1.34; in [17] it was 1.13. Besides, the composite z-score in experiment [18] stood at 1.43; in experiment [19], 1.81; in experiment [20], 1.32. Also, the z-score in experiment [2] is 1.83 (inactive); in experiment [3] it was 1.91 (inactive); in [4], 3.76 (inactive); in experiment [6], -0.0616 (inactive); in experiment [14], 0.498 (inactive).
For `O=C1OCCC/C=C\[C@H]2OC34C=CCN(c5ccc6ccccc6c5)C(=O)[C@H]3N(CCO)C(=O)[C@@H]4C12` (stereo not given in full), the composite z-score was -0.352 in experiment [1]; 0.25 in experiment [5]; -0.14 in [7]; -1.79 in experiment [8]; -0.858 in experiment [9]; -0.335 in experiment [10]. The composite z-score in [11] is 1.32; in experiment [12], -0.416; in [13], 0.256; in [15] it was -0.654; in [16], -0.785; in experiment [17], -1.83. In addition, the composite z-score in experiment [18] was -1.59; in experiment [19], -1.09; in [20], 0.0621. In addition, the z-score in experiment [2] was 0.0709 (inactive); in experiment [3], -0.224 (inactive); in [4], 0.341 (inactive); in experiment [6], 0.491 (inactive); in experiment [14], -1.07 (inactive).
As to `COCCOC(=O)N1C(=O)[C@@]2(c3cc(C#CCNC(N)=O)ccc31)[C@H](C(N)=O)[C@H]1C(=O)O[C@H](c3ccccc3)[C@H](c3ccccc3)N1[C@@H]2c1ccccc1OCCO`, the composite z-score was 1.47 in experiment [1]; 2.07 in [5]; 0.0389 in experiment [7]; 0.506 in experiment [8]; 1.08 in [9]; -0.071 in experiment [10]. Besides, the composite z-score was 1.16 in experiment [11]; 0.0377 in [12]; 0.803 in [13]; 1.07 in experiment [15]; 0.782 in experiment [16]; 0.302 in experiment [17]. Moreover, the composite z-score in experiment [18] is 1.31; in experiment [19], 0.78; in [20], 1.11. Besides, the z-score was 1 (inactive) in [2]; 0.346 (inactive) in [3]; 1.91 (inactive) in [4]; -0.658 (inactive) in [6]; 0.565 (inactive) in [14].
`COc1ccc([Si](C)(C)[C@@H]2[C@@H](CCO)O[C@]3(C(=O)N(Cc4ccccc4)c4ccc(N5C(=O)c6cccc7cccc5c67)cc43)[C@H]2C)cc1`: the composite z-score in [1] is 0.473; in [5], 0.984; in experiment [7], -0.186; in experiment [8] it was -0.129; in [9], -0.0162; in experiment [10] it was -0.177. For the same molecule, the composite z-score was 1.42 in experiment [11]; 0.0194 in experiment [12]; 0.42 in experiment [13]; -0.231 in [15]; -0.642 in experiment [16]; -0.0299 in [17]. The composite z-score in experiment [18] was -0.448; in experiment [19] it was -0.0876; in experiment [20], -0.344. The z-score was 0.849 (inactive) in [2]; 1.97 (inactive) in experiment [3]; 37.1 (active) in experiment [4]; 0.89 (inactive) in experiment [6]; -0.884 (inactive) in experiment [14].
As for `CCCCCN1CC=CC23O[C@@H]4C=CCCOC(=O)C4[C@H]2C(=O)N(CCCCCCO)[C@@H]3C1=O` (stereo not given in full), the composite z-score in experiment [1] is 0.812; in experiment [5], 3.49; in [7], -0.423; in experiment [8], -0.362; in experiment [9], -0.135; in experiment [10] it was -0.282. Also, the composite z-score in experiment [11] was 0.788; in [12], -0.467; in experiment [13], -0.272; in experiment [15] it was 0.0027; in [16], -0.284; in [17], -0.547. The composite z-score in experiment [18] is -1.01; in experiment [19] it was -0.69; in [20], -0.206. For the same molecule, the z-score in [2] was -0.0966 (inactive); in experiment [3], -0.0045 (inactive); in [4], -0.0168 (inactive); in experiment [6], 0.313 (inactive); in experiment [14], 2.61 (inactive).
